Compound activity from PubChem.
A selection: hits, their analogues and other compounds. The true share with any hit is near 21%.
HCMV antiviral: inhibitors of human cytomegalovirus. 410,000 compounds, 4.5% hits. activity change, negative = inhibition, % at 57.5 µM. HFF cells, HCMV-luciferase reporter, 72 h; active compounds read low; in the data active means activity change below about -60%; inconclusive means no clear call, values can overlap the other calls; inactive means above about -39%; further: on the % scale 0 is the no-effect control and ±100 the full control effect
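Luciferase read-out from HCMV-luciferase-infected HFFs (MOI 1 PFU/cell) 72 h post infection at 37C; compounds added after 16 h cell attachment; activity normalized between buffer-only basal and Salinomycin (10uM) inhibitor controls.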
Shiga toxin inh: inhibitors of Shiga toxin in Vero cells; 290,000 compounds, 9.2% hits; inhibition, % at 38.7 µM; Vero cells, Shiga toxin protein synthesis inhibition reporter; in the data active means inhibition mostly above about 28%, no sharp cut-off; inactive means mostly below about 43%; further: 0% is about no effect
Pf growth 48h: P. falciparum growth inhibition at 48 hours (one generation); 310,000 compounds, 5.9% hits; Potency, µM (top dose mostly 28.7 µM), for the others: at the top dose activity change, negative = inhibition, most hits filed as inhibitors; AID 504832; P. falciparum luciferase growth in erythrocytes, 48 h; further: potency means the concentration at half of the fitted maximal effect; on the % scale 0 is the no-effect control and ±100 the full control effect
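Luminescence readout; reporter = integrated firefly luciferase in P. falciparum. RBC culture at 2% hematocrit, 0.1% parasitemia final, 37 C/5% CO2; decreased signal taken as growth inhibition.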
Cycloheximide cs: affects cycloheximide protein synthesis inhibition readout, counter-screen | max response, % | 300,000 compounds, 12% hits | cell reporter, cycloheximide protein synthesis inhibition counterscreen; in the data active means max response mostly above about 13%, no sharp cut-off; inactive means mostly below about 14%; further: read at 38.3 µM for the half of the compounds with a filed dose; 0% is about no effect
Pf growth 96h: P. falciparum growth inhibition at 96 hours. Potency, µM (doses to about 28.7 µM), without a hit: at the highest dose activity change, negative = inhibition, most hits filed as inhibitors. 320,000 compounds, 6.9% hits. AID 504834. P. falciparum luciferase reporter growth, 96 h; further: potency means the concentration at half of the fitted maximal effect; on the % scale 0 is the no-effect control and ±100 the full control effect
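P. falciparum expressing integrated firefly luciferase grown in erythrocytes (2% hematocrit, 0.05% parasitemia final) with compounds for 96 hours at 37 C, 5% CO2. Growth inhibition read as loss of luminescence after adding luciferase detection reagent.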
HCV inhibitor: inhibitors of hepatitis C virus infection; Huh7.5.1 HCVcc-Cre infection, luciferase reporter, 44 h; Potency, µM (top dose mostly 41.8 µM), without a hit: top-dose activity change, negative = inhibition, usual class: inhibitors; 340,000 compounds, 3.4% hits; AID 651820; further: potency means the concentration at half of the fitted maximal effect; on the % scale 0 is the no-effect control and ±100 the full control effect
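1,000 cells/well; 4 h culture; + compound; + HCVcc-Cre (~0.5 moi); 44 h; luciferase substrate, RT 15 min; read 15 sec.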
The depositor's hits bear a star; i = inactive; ? = inconclusive; . = not tested or not shown. Unless noted, the call rests on the fitted dose curve; in most records, active means well fitted inhibition curve with a large enough effect; inconclusive means small, poorly fitted or top-dose-only effect, or another doubt; inactive means no such curve, though single readings can be large or run the other way.

SMILES	HCMV antiviral	Shiga toxin inh	Pf growth 48h	Cycloheximide cs	Pf growth 96h	HCV inhibitor
O=C1C(n2ccc3ccccc32)c2cccc(F)c2N1Cc1ccc(C(F)(F)F)cc1 (stereo not drawn)	15	.	.	.	.	.
O=C(CCC1CCCN(C(=O)C2(c3ccccc3)CC2)C1)N1CCN(c2ccccn2)CC1 (stereo not drawn)	?	42	27%	20*	?	?
CCC(CC)C(=O)N1CCc2cc(OC)c(OC)cc2C1COc1ccc2c(C)cc(=O)oc2c1 (stereo not drawn)	3	.	.	.	.	.
CCOc1cccc(CN2CCCC(CCC(=O)NCc3ccccc3F)C2)c1O (stereo not drawn)	-7	-2	?	10	1.5µM*	-6%
COc1ccc(-c2cc(C3CCN(c4cc(Cl)nc(N)n4)CC3)[nH]n2)cc1	-60*	-12	?	-2	?	?
COc1ccccc1CNC(=O)CN(c1ccc(C)cc1)S(=O)(=O)c1c(C)nn(C)c1C	-29	15	?	5	4.1µM*	-2%
COc1ccc(-c2noc(CCCOc3ccccc3)n2)cc1OC	58	-8	2%	-1	13%	-25%
O=C(Cn1ccc2ccccc2c1=O)NCC(=O)Nc1ccc(F)cc1F	0	-6	4%	-4	-17%	-7%
COCCNC(=O)c1cc(-c2ccccc2OC)on1	33	131	.	17*	?	?
CCn1c(SCC(=O)NCc2ccccc2)nnc1-c1c[nH]c2ccccc12	14	-5	-22%	17	.	-29%
COc1ccc(C(=O)NCc2nnc(SCC(=O)NCCc3ccccc3)o2)cc1	4	0	28%	1	?	7%
CCN(CC)c1ncnc2c1ncn2[C@H]1CN(Cc2ccc(F)cc2)C[C@@H](CO)O1	8	.	.	.	.	.
Cc1cc(C)n(C(=O)Cn2nc([N+](=O)[O-])c(Br)c2C)n1	10	14	-6%	-3	-39%	-1%
O=S(=O)(c1ccc(F)c(F)c1)N1CCCc2ccccc21	-10	64*	18%	37*	1%	-3%
C/C(=N\NC(=O)c1nnn(-c2nonc2N)c1-c1ccc2c(c1)OCO2)c1ccccc1	0	3	?	1	15µM*	13%
C=C(C)CNC(=S)N=Nc1c(O)[nH]c2ccc([N+](=O)[O-])cc12	-15	2	33%	1	?	25µM*
O=c1nc(-c2ccccc2)c2cc(Cl)ccc2[nH]1	-20	-12	3%	-9	.	-22%
CCCCN(C(=O)CSc1nnc(-c2ccc(Cl)cc2)o1)c1c(N)n(CC(C)C)c(=O)[nH]c1=O	41	.	13µM*	.	?	-12%
Cc1ccc(-n2nc(C)c3c(C(=O)NCCc4ccccc4)cc(C)nc32)cc1	4	.	.	.	.	.
CCCCc1ccc(NC(=O)NCc2ccccn2)cc1	22	48	16%	15*	?	?
CSc1ccccc1OCc1cc(C(=O)N2CCN(c3ccccc3)CC2C)no1 (stereo not drawn)	70	99*	?	57*	-16%	?
Cc1nc(C)c(C(=O)Nc2ccccc2)s1	4	35	49%	8	-5%	7%
O=C(c1ccco1)N1CCn2c1nc1ccccc12	81	53*	57%	29*	14%	4%
O=C(Cc1cccc2ccccc12)Nc1ccccc1Br	-8	.	3%	-2	?	7%
CCOC(=O)Cc1nnc(NC(=O)C2CCCCC2)s1	26	4	23%	7	3%	10%
SMILES	HCMV antiviral	Shiga toxin inh	Pf growth 48h	Cycloheximide cs	Pf growth 96h	HCV inhibitor
O=C(Nc1ccc(F)cc1F)c1noc2c1CCC2	.	59*	?	35*	37%	-8%
O=C(CSc1nnc(-c2cccnc2)o1)Nc1ccc(Br)cc1	-10	8	44%	-4	23%	12%
COc1ccc2[nH]c3c(NCCN4CCCCC4)ncnc3c2c1	.	4	2.1µM*	6	20%	.
CCNC(=S)Nc1cccc(F)c1C	36	1	9%	-5	15%	4%
CCN(CC(=O)NCc1cccs1)C(=O)/C=C/c1cccc(Br)c1	-29	.	5%	.	-1%	3%
O=C(Nc1sc2c(c1C(=O)NCc1cccnc1)CCCC2)c1cc(=O)c2ccccc2o1	2	.	.	.	.	.
CCOC(=O)c1oc2cccc(OC(C)=O)c2c1C	32	68*	35%	39*	8%	-25%
CC(=O)c1cccc(NC(=O)Cn2cnc(S(=O)(=O)N3CCOCC3)c2)c1	.	11	-4%	7	-9%	5%
COc1ccc(N2CCN(C(=O)c3sc4nc5n(c(=O)c4c3C)CCC5)CC2)cc1	-19	.	.	.	.	.
COc1ccc(N(C(=O)c2cnsn2)C(C(=O)NC2CCCCC2)c2ccncc2)cc1 (stereo not drawn)	-9	-14	-8%	-1	?	1%
COc1ccc(C(=O)N2CCN=C2SC)cc1	56	16	25%	17	4%	-8%
Cc1ccccc1OCC(O)CN1CCN(CC(O)COc2ccccc2C)CC1 (stereo not drawn)	-15	20	?	-2	1.5µM*	?
Cc1ccc(S(=O)(=O)N2CCCC2CNC(=O)c2ccccc2)cc1 (stereo not drawn)	-8	.	?	.	?	5%
CC(=O)c1ccc(NC(=O)/C(Cl)=C/c2ccccc2)cc1	63	147*	94%	41*	-26%	-24%
CC(C)(C)c1ccccc1NC(=O)c1ccc2c(c1)SC1=NS(=O)(=O)CCN12	0	-4	?	-2	?	11%
Cc1cccc(NC(=O)c2ccc(-c3ccccc3[N+](=O)[O-])o2)c1	-20	61*	0%	31*	34%	?
O=C(Nc1ccc(Br)cc1)Nc1ccccc1Cl	4	103*	62%	68*	-56%	?
S=C(Nc1ccccc1)N1CCn2c1nc1ccccc12	5	-12	5%	0	2.6µM*	?
CC(O)(c1ccc(F)c(F)c1)c1nc(-c2cccc(F)c2)cs1 (stereo not drawn)	-7	.	.	.	.	.
COc1cc2c(cc1O)CCN(C(=O)CSc1nncn1C)[C@@H]2C	-14	.	44%	.	24%	20%
CN1CCN(CCCCOc2ccccc2C=O)CC1	-28	-21	?	7	33%	10µM*
O=C(NC12CC3CC(CC(C3)C1)C2)c1ccc(-c2ccccc2Cl)o1	45	161*	-19%	44*	36%	-9%
COc1cc(/C=C/C(=O)OCc2cn3cc(Cl)ccc3n2)ccc1O	0	-6	10µM*	-1	?	?
O=C(Cn1cnc2c(oc3nc4c(cc32)CCCC4)c1=O)Nc1ccccc1	6	18	-20%	22	?	-16%
COc1ccc(-c2cc3ccccc3[nH]2)cc1	-1	100*	132%	42*	149%	-21%
COc1ccc(-n2nc(C(=O)N3CCN(c4cccc(C)c4C)CC3)c3c4ccccc4n(C)c3c2=O)cc1Cl	10	.	.	.	.	.
CC1CCCCN1Cc1c(O)ccc2c(=O)c(-c3nc4ccccc4s3)c(N)oc12 (stereo not drawn)	-16	63*	0.83µM*	40*	1µM*	10µM*
